# Source: ChEMBL document CHEMBL3988442, “University of Dundee, Small-Polar-MMV Screening Library” (2021)
# Out of some 69,000 compounds screened, about 950 (1.4%) showed an effect of 50% or more. The sample as a whole holds a higher share of strong results than the screen did.
# Test system: Mycobacterium tuberculosis
# Assay: Cornell M. t heat shock assay; note: in the data most compounds retested in dose-response had high values
# Assay type: functional, organism-based
# Parameters: dose or concentration left out as unconfirmed
row,Structure (SMILES),Percent Effect
1,CCOCc1ccc(CNc2cncc(-n3cccn3)n2)cc1,-0.9926%
2,CS(=O)(=O)N1CCC2(CC1)CC(NCC1CC1)c1ccccc12.O=C(O)C(F)(F)F (stereo not drawn),1.272%
3,C1CC(CN2CCc3c(nnn3CC3CC3)C2COCC2CC2)C1.O=C(O)C(F)(F)F (stereo not drawn),-20.7%
4,COCCNS(=O)(=O)c1ccc2c(c1)CCN(C(=O)c1cncn1C)C2,91.56%
5,CCn1nc(C)c(CNC(=O)c2nnc3ccc(Cl)cc3n2)c1C,42.92%
6,O=C(c1cc(-c2ccn(CC3CC3)n2)n2ccccc12)N1CCOCC1,104.4%
7,COCC1CN(Cc2cnn(C)c2)Cc2nn(C)cc21.O=C(O)C(F)(F)F (stereo not drawn),-8.537%
8,CN1CCC(CNC(=O)c2cccc(NC(N)=O)c2)c2ccccc21 (stereo not drawn),13.83%
9,Cc1noc(NC(=O)c2ccc(Br)cc2)n1,103.7%
10,O=C(Cc1ccsc1)N1C[C@@H]2OCCN(CC3CCCO3)[C@@H]2C1.O=C(O)C(F)(F)F (stereo partly drawn),-30.31%
11,O=C(NC1CC1)c1ccc2ccc(N3CCN(CC4CC4)CC3)n2c1,38.85%
12,COCCN1CCN(CCS(=O)(=O)C(F)(F)F)CC1C (stereo not drawn),105.5%
13,NC(=O)N1CC[C@H](O)[C@@H]1Cc1cccnc1.O=C(O)C(F)(F)F,-3.918%
14,CCCN(CC1CC1)C(=O)CN1CCCC1c1cnn(C)c1 (stereo not drawn),3.305%
15,CS(=O)(=O)Cc1ccccc1NCc1cc(Cl)ccc1Cl,-12.17%
16,c1ccc(-c2nc(CNCCn3cccn3)cs2)cc1,37.88%
17,CCc1nnc2n1CC(CNCc1ccncc1)CC2 (stereo not drawn),102.6%
18,CCC[C@]12CN3C[C@](C)(CN(C1)C3c1[nH]c(=O)[nH]c(=O)c1C)C2=O (stereo partly drawn),-3.215%
19,CN(CCCOc1ccccc1)Cc1nc2c(cnn2C)c(=O)[nH]1,-3.727%
20,CC(N)Cc1ccccc1Sc1ccc(O)cc1.CC(N)Cc1ccccc1Sc1ccc(O)cc1.O=C(O)C(=O)O (stereo not drawn),54.17%

row,Structure (SMILES),Percent Effect
1,CCCc1cncnc1N1CCC(NCc2ccncc2)CC1,4.573%
2,Cc1cc(Cc2ccccc2)cc(C2CCCNC2)n1 (stereo not drawn),-1.453%
3,c1csc(-c2nc(CNCCn3cccn3)cs2)c1,10.7%
4,O=C(c1nn(-c2ccccc2F)cc1O)N1CCCC1,42.43%
5,COc1cc(C)sc1C(=O)NCCC(=O)N(C)c1ccccc1,0.1249%
6,COc1nc2cc(C)ccc2cc1CN(C)Cc1n[nH]c2c1CCCC2,2.274%
7,Cc1nc2cc(=O)[nH]n2c(C)c1CC(=O)NC(C)C,-0.1861%
8,CCn1c(CN(C)Cc2csc(C)n2)nc2cc(F)ccc21,69.38%
9,Cc1ccc(CC(=O)N2CC[C@@H]3CN(CCN(C)C)CCO[C@@H]3C2)cc1.O=C(O)C(F)(F)F.O=C(O)C(F)(F)F,-3.479%
10,CN(C)C(c1ccccn1)[C@H]1CC[C@H](CNC(=O)C2CCCC2)CC1 (stereo partly drawn),5.9375%
11,Cc1cccc(C2(O)CCN(Cc3ccccc3N3CCCC3)CC2)c1,106%
12,COc1ccc(NC(=O)C2OC(c3cccs3)=NN2C(C)=O)cc1OC (stereo not drawn),54.99%
13,CN(C)C(=O)COCC1CN(Cc2cccs2)Cc2ncn(C)c21.O=C(O)C(F)(F)F.O=C(O)C(F)(F)F (stereo not drawn),-34.33%
14,Cc1ccccc1CN1CCCC1c1cncc(Nc2nncs2)n1 (stereo not drawn),103.1%
15,CN(C)c1nccc(N2CCO[C@H]3CN(Cc4nccn4C)C[C@H]32)n1.O=C(O)C(F)(F)F,-13.16%
16,Cn1cccc1C(=O)N1C[C@H]2CN(Cc3cccs3)C[C@H]2C1.O=C(O)C(F)(F)F,-10.6%
17,CC(C)CN1CC(O)CN(C(=O)c2cccc(C(F)(F)F)c2)CC1=O (stereo not drawn),3.734%
18,O=C(O)C(F)(F)F.c1csc(NCc2n[nH]c3c2CCN(CC2CC2)C3)n1,-23.28%
19,CCCS(=O)(=O)N1C[C@@H](OCc2ccncc2)[C@H]2OCCC[C@H]21.O=C(O)C(F)(F)F,-14.14%
20,CN(Cc1cc2n(n1)CCNC2)Cc1n[nH]c2c1CCCCC2,-10.71%

row,Structure (SMILES),Percent Effect
1,NCCc1nc(N(Cc2nccs2)C2CC2)c2ccccc2n1,-17.4%
2,Nc1ccnc(-c2cc(NC3CCNCC3)nc3[nH]ccc23)c1,14.8%
3,COc1ncccc1C(=O)N1CC[C@]2(C[C@@H](Oc3cccnc3)CO2)C1.O=C(O)C(F)(F)F.O=C(O)C(F)(F)F,-28%
4,CSc1nc(N)c2c(n1)N=C1COC(O)=C1C2c1cccc(O)c1 (stereo not drawn),4.116%
5,N#Cc1ccc(N2CCC3(CCC(=O)N3Cc3cccnc3)CC2)nc1.O=C(O)C(F)(F)F.O=C(O)C(F)(F)F,16.15%
6,COc1ccc(CN2CC(O)CN(C(=O)OCC(C)C)CC2=O)cc1 (stereo not drawn),43.83%
7,Cc1nc2c(c(NCc3nc4ccccc4s3)n1)CCNCC2,105.4%
8,N#Cc1cccc(CN2Cc3nccn3CC(COCC3CC3)C2)c1.O=C(O)C(F)(F)F (stereo not drawn),-23.01%
9,Cl.O=C(N1CCCC1)C1(Cc2ccc(-c3cccs3)cc2)CCNC1 (stereo not drawn),-20.63%
10,CCCC(=O)N(CCCN1CCOCC1)c1nc2c(C)c(C)ccc2s1.Cl,46.86%
11,Cc1ccc2[nH]c(CN(C)Cc3n[nH]c4c3CCC4)nc2c1,98.03%
12,O=C(NCc1csc(Br)c1)c1ccncc1,14.96%
13,Cc1cnn(CC2CN(c3cnc4ccccc4n3)CCO2)c1 (stereo not drawn),103.1%
14,Cc1noc(C)c1C(=O)N1Cc2ncn(C)c2C(COCC2CC2)C1.O=C(O)C(F)(F)F (stereo not drawn),16.79%
15,CCOC(=O)c1n[nH]cc1-c1cncn1CCCn1nc(C)cc1C.Cl,8.544%
16,CC(C)NC(=O)CN1CCC(c2cccc(F)c2)C1 (stereo not drawn),-24.09%
17,O=C(NCCc1ccccn1)[C@@]12CCO[C@@H]1CCN(c1ncccn1)C2,-5.799%
18,CCc1onc(C)c1C(=O)N1CCC(c2cc3ncccc3cn2)CC1,13.11%
